Source: article PMC5540273 (PLoS ONE, 2017)

These compounds were tested on SRPK1. Details: concentration: 1 μM, replicates: in singlicate; n = 1.
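Further: KINOMEscan kinase panel screen.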

SMILES	%Inh [%]
CC(=O)Nc1nc2cnc(Nc3cc(NC(=O)c4cccc(CCC#N)c4)ccc3C)nc2s1	17
Cc1nnc(-c2ccc3occ(-c4ccc(S(C)=O)cc4)c3c2)[nH]1 (centres unmarked)	27
Cc1ccc(NC(=O)Nc2cccc(Cl)c2)cc1-c1ccc(C(=O)Nc2ccncc2)cc1 [GSK1398468]	0
COc1ccc(Nc2nccc(-c3cccc(NC(=O)c4cc5cc(F)ccc5[nH]4)c3)n2)cc1 [GSK1229782]	44
COc1cccc(-c2cc(-c3c[nH]nc3-c3ccccn3)ccn2)c1 [GW680338]	96.8
Fc1cc(Cl)ccc1Nc1ccnc2cc(-c3ccc(CN4CCCCC4)o3)ccc12 [GW560116]	0
O=C(Nc1ccc2c(c1)OCO2)NC1CCN(c2ccnc(Nc3ccc(F)cc3)n2)C1 (centres unmarked) [GSK1379724]	0
O=C(Nc1ccccc1)Nc1cccc(Oc2ccc3nccn3n2)c1	0
Cn1ccc2ncnc(Oc3ccc(NC(=O)Nc4ccccc4)cc3)c21	0
Cc1ccc(-c2cc(-c3c[nH]nc3-c3ccccn3)ccn2)cc1 [GW684088]	13
O=C(O)COc1ncnc2cc(-c3ccc4[nH]ncc4c3)sc12	0
C[C@@H]1CCCCN1c1cc(-c2ccc3c(N)n[nH]c3c2)nc(N)n1 [GSK2258759]	0
COc1cc(Nc2nccc(N3CCC(NC(=O)Nc4cc(C)ccc4C)C3)n2)cc(OC)c1OC (centres unmarked) [GSK1379762]	53
Nc1nc(-c2nccs2)c(-c2ccnc3ccccc23)s1 [GW693542]	20
Cn1cncc1-c1ccc2ncnc(Nc3ccc(OCc4ccccc4)cc3)c2c1 [GW320571]	0
Cc1cccc(-c2nc(Nc3ccc4[nH]ncc4c3)c3ccccc3n2)n1 [GW857175]	16
O=C1NC(=O)C(N2CCc3ccccc32)=C1c1ccccc1Cl [SB-373598]	0
O=C(Nc1n[nH]c2nc(-c3nccs3)c(Br)cc12)C1CC1 [SB-742251]	19

SMILES	%Inh [%]
CCCc1ccc(S(=O)(=O)NC2CCN(c3ccnc(Nc4ccc(F)cc4)n3)C2)cc1 (centres unmarked) [GSK1379715]	0
Fc1cccc(COc2nnc(-c3ccc4c(c3)CCO4)o2)c1	0
CS(=O)(=O)c1ccc(-c2c(-c3ncn[nH]3)sc(N3CCOCC3)c2C#N)cc1	0
COc1ccc(CNC(=O)NC2CCN(c3ccnc(Nc4cc(OC)c(OC)c(OC)c4)n3)C2)cc1 (centres unmarked) [GSK1379748]	11
O=c1cc(N2CCOCC2)nc2n(Cc3cccc(Cl)c3Cl)ccn12 [GSK2286295]	34
Cc1ccccc1-n1cnc2c(N)ncnc21 [SKF-97510]	0
Cc1cccc(-c2nc(-c3ccc(S(C)(=O)=O)cc3)sc2-c2ccnc(NCCc3ccccc3)c2)c1	0
Cc1cccc(-c2nc(C)cc(Nc3ccncc3)n2)n1 [GSK257997]	35
Cc1cc(-c2ccc3c(c2)CC[C@@H](N[C@@H](C)c2ccccc2)C3)cnc1N.Cl [GW412617]	24
Cc1ccc(NC(=O)Nc2cc(C(C)(C)C)nn2-c2ccccc2)cc1 [GSK1014915]	21
COc1cc2ncn(-c3cc(OCC4CCCO4)c(C(N)=O)s3)c2cc1OC (centres unmarked) [GSK204607]	28
COc1cccc(NC(=O)NC2CCN(c3ccnc(Nc4ccc(F)cc4)n3)C2)c1 (centres unmarked) [GSK1379721]	0
CC1=C(C(=O)Nc2cc3cn[nH]c3cc2F)C(c2ccc(C(F)(F)F)cc2)CC(=O)N1 (centres unmarked) [GSK429286]	0
COc1ccc(C2=C(Nc3cccc(C(=O)O)c3)C(=O)NC2=O)cc1 [SB-390765]	0
COc1cc2ncnc(Nc3ccc4nc(-c5ccccc5)[nH]c4c3)c2cc1OC.Cl [GW282450]	3
CN1C(=O)C(Nc2ccc(Cl)c(C(=O)O)c2)=C(c2ccc(Cl)cc2)C1=O [SB-404290]	20
Cl.NC(=O)c1cccc(Nc2nccc(Nc3ccc(Oc4cccc(Cl)c4)c(Cl)c3)n2)c1 [GW659008]	0
